The results in this text go back to PubChem BioAssay AID540275 (National Center for Advancing Translational Sciences (NCATS), 2011).

The campaign covered roughly 320,000 compounds. About 620 (0.19%) were called active. Roughly 6% stayed inconclusive and do not appear here. The list comes from a sample in which actives are over-represented; it also holds similar structures and randomly drawn compounds. Values without a mark were called inactive. Cut-off read from the data, not from the text of the source: active = activation above about 80%; inconclusive = between about 30% and that limit; inactive = weaker than that.

Sequence of Transient receptor potential cation channel subfamily V member 1 (Homo sapiens) (Q8NER1 whole entry, looked up): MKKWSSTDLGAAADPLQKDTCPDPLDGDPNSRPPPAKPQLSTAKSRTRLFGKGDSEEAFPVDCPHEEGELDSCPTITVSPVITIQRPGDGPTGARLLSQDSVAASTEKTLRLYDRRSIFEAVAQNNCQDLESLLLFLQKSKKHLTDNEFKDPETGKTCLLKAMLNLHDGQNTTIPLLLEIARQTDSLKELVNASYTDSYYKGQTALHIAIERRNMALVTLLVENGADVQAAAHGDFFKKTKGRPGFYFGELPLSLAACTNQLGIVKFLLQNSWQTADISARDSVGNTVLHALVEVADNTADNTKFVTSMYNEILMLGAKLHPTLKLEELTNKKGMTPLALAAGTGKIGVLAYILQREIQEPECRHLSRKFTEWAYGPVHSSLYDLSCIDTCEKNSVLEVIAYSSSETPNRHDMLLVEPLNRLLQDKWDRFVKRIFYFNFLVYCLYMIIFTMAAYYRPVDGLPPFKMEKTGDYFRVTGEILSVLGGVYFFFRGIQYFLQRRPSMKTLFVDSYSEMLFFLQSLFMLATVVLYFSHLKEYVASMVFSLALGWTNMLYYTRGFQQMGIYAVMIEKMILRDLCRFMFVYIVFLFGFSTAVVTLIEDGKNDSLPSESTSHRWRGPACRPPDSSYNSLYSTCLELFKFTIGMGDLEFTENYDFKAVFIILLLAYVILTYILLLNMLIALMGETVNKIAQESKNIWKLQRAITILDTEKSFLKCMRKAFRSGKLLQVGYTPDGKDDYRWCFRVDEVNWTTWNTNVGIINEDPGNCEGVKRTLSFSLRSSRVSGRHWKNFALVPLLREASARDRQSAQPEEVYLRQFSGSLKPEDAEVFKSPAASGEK

For this experiment, the target named is Transient receptor potential cation channel subfamily V member 1 (Homo sapiens) (UniProt Q8NER1). Nature of the experiment: HTS Assay for Compounds that Act as Agonists of the Vanilloid Receptor 1. Note: 0% is about no effect. Conditions: TRPV1-expressing cells, Fluo-8 calcium influx, agonist mode; at 8.33 µM; stronger effect = higher value. The text has this:
The transient receptor potential ion channel, family V, number 1, (TRPV1) is one of the most important molecular transducers of painful stimuli and a potential target for analgesic drug development. Although recent clinical trials with orthosteric antagonists have not produced a successful drug because of a hyperthermia side effect and their tendency to block thermal noxious pain, this ion channel is undeniably well placed in the pain pathway, and the idea of blocking pain signals before they enter the CNS is an excellent concept and of proven efficacy when TRPV1 agonists are used. We propose a new approach involving allosteric modulation to impose an activity-dependent constraint within the context of inflammation and tissue damage that would alter the responsiveness of the channel in a way that an orthosteric vanilloid antagonist cannot achieve. We believe that the allosteric modulator approach has not been explored for this target. The main goal of this proposal is to identify additional, new, potent allosteric modulators of TRPV1 that can be used to investigate TRPV1 function. Our recent report provides evidence of proof of concept, but the compounds are just at the edge of utility in terms of potency. […] The question of whether they can be used as analgesic agents is complex, but if suitable compounds are identified then testing for analgesic properties will be conducted. NIH Chemical Genomics Center [NCGC] NIH Molecular Libraries Probe Centers Network [MLPCN] MLPCN Grant: MH089480-1A1 Assay Submitter (PI): Michael Iadarola, National Institute of Dental and Cranofacial Research
Upon TRPV1 activation in TRPV1 cells, the channel opens and extracellular cations flow through the channel into the cytosol. A calcium binding dye (Fluo-8) becomes fluorescent when bound to calcium. This dye is pre-loaded into cells and is used as a marker for calcium influx. The amount of accumulated calcium is precisely quantified using the FDSS kinetic reader and the calcium dye. For the HTS assay, freshly prepared cells are plated at a density of 2000/well in 3 ul medium in 1536-well plates and cultured overnight at 35.5C. Cells will be loaded with 1 ul of the homogeneous calcium dye (ABD Bioquest) at room temperature for 40 to 90 minutes. Plates will be loaded into the FDSS kinetic reader and a 1 sec / cycle for 10 second baseline signal will be measured. Compound library will then be added with a pintool at 23 nl and measured kinetically for 3 minutes. This portion of the read is considered the agonist portion of the screen. Following the 3 minutes of incubation, an on board pipettor will deliver 1 ul of capsaicin for a final concentration equal to the EC20. Signal will be measured kinetically for an additional 2 minutes. This portion of the read is considered the allosteric enhancer portion of the screen. The FDSS reader has a standard filter set capable of measuring calcium bound Fluo-8 (ex=480 and em=520 nm).
On to `CN(CC(=O)NC1CCN(Cc2ccccc2)CC1)S(=O)(=O)c1ccc(Cl)s1`, for which the activation is 7.2%.

For `CCOc1ccc(CCNC(=O)COC(=O)c2c(OC)cccc2OC)cc1OCC`, the activation is -2.55%.

Turning to `COC(=O)[C@]1(C)CCC[C@@]2(C)C3CC[C@]4(OC(C)=O)C[C@@]3(CCC21)CC4=NO` (stereo partly specified), the activation was 19.3%.

Consider `O=C(CN1CCc2ccccc2C1)Nc1cccc(S(=O)(=O)N2CCOCC2)c1`, for which the activation was 13.1%.

On to `O=C1C=C(c2cccc(Cl)c2O)C[C@@H](c2ccc(F)cc2)C1`, for which the activation was 15.9%.

Take `N#Cc1nc(-c2cccc3ccccc23)oc1N`: the activation is -1.65%.

For the compound `O=C(c1cc(COc2cccc(C(F)(F)F)c2)on1)N1CCSCC1`, the activation is 81.1% (active).

`O=C(N/N=C/c1cccc(Br)c1)c1ccc(N2CCCC2=O)cc1`: the activation is 14.1%.

With `Cc1ccc(NC(=O)CCCNC(=O)c2ccc(Cl)cc2)cc1S(=O)(=O)N1CCCCC1`, the activation is 6.66%.

As for `O=C(/C=C/c1ccc(Cl)c([N+](=O)[O-])c1)c1cccnc1`, the activation was -3.27%.

Consider `CN(C)c1ccc(/C=C2\NC(=S)N(Cc3ccccc3)C2=O)cc1`, for which the activation was 82.1% (active).

Consider `COc1ccc([C@H]2CC(=O)C=C(/C=C/c3ccc(Cl)cc3)C2)cc1`, for which the activation was 6.1%.

With `O=C(/C=C/c1ccc(Cl)c([N+](=O)[O-])c1)c1ccc(O)cc1`, the activation was 83.8% (active).

For `Cc1sc2ncnc(N3CCC(C(=O)Nc4ccc(F)cc4Cl)CC3)c2c1C`, the activation is 1.84%.

`CN(CC(=O)Nc1ccc(Cl)c(C(F)(F)F)c1)C(=O)CCC(=O)c1ccccc1`: the activation is 17.3%.

Take `COc1ccc2nc(NC(=O)c3ccc(Br)s3)sc2c1`: the activation is 97.1% (active).

Take `Cc1cnc(NC(=O)c2ccc(Cl)nc2)s1`: the activation was 1.7%.

Turning to `Cc1ccc(S(=O)(=O)NCCC(=O)NCc2ccc(Cl)cc2)cc1C`, the activation was 21.8%.

In the case of `Cc1ccc(NC(=O)c2cccc(S(=O)(=O)N3CCCc4ccccc43)c2)nc1`, the activation is 21.4%.

On to `CC(C)CCN1CCC(C)(NC(=O)c2ccccc2)C1=O` (stereo unspecified), for which the activation is -3.6%.

`COc1ccc(C2=NN(C(=O)CSc3nnnn3C)C(c3ccco3)C2)cc1` (stereo unspecified): the activation is -0.899%.

With `O=C(CSc1ccccc1)Nc1cccc(S(=O)(=O)N2CCCCC2)c1`, the activation was 21.4%.

Turning to `CCC(C)(C)c1ccc(OCC(=O)N(C)C)c(C(C)(C)CC)c1`, the activation is 81.1% (active).

In the case of `O=C(c1cc2cc(Br)cc(Br)c2oc1=O)N1CCOCC1`, the activation is 87.7% (active).

Take `CCC1CCC2(CC1)NC(=O)N(CC(=O)Nc1ccc(OC)cc1)C2=O` (stereo unspecified): the activation is 9.09%.

On to `COc1ccc(S(=O)(=O)N2CCOCC2)cc1NC(=O)c1ccc(OCC(C)C)c(OC)c1`, for which the activation is 3.95%.

On to `CC(=O)Nc1ccc(S(=O)(=O)NC(C)C(=O)OCCOc2ccc(F)cc2)cc1` (stereo unspecified), for which the activation is 3.17%.

With `COc1ccc(NC(=O)CC2SC(N3CCCCC3)=NC2=O)cc1OC` (stereo unspecified), the activation was 1.55%.

Consider `COc1ccc(CNC(=O)COc2ccccc2C(=O)c2cnn(-c3ccccc3)c2)cc1OC`, for which the activation is 11.4%.

As to `Oc1ccc(Cl)cc1C1C=C(c2ccc3c(c2)OCO3)NC(c2ccc(F)c(Br)c2)N1` (stereo unspecified), the activation was 6.1%.

Regarding `CN1CCN(c2ccc(NC(=O)c3cc(Cl)c4c(c3)OCCO4)cc2)CC1`, the activation is -4.8%.

Take `CSc1ccc(Cl)c(C(=O)OCC(=O)N2CCNC2=O)c1`: the activation is 5.56%.

On to `O=S(=O)(Nc1cccc2cccnc12)c1cccc2cccnc12`, for which the activation is 3.75%.

`CCOC(=O)CSc1nc(N2CCOCC2)c2c(c1C#N)CC(C(C)C)OC2` (stereo unspecified): the activation is 17.3%.

Consider `Nc1cc(N)nc(SCC(=O)Nc2cccc(S(=O)(=O)N3CCCCC3)c2)n1`, for which the activation is 1.32%.

With `Cc1ccc(S(=O)(=O)N(C)C)cc1NC(=O)CN1c2cccc3cccc(c23)S1(=O)=O`, the activation was -5.6%.

In the case of `COc1cccc(-n2c(SCC(=O)NC3CCS(=O)(=O)C3)nc3ccccc3c2=O)c1` (stereo unspecified), the activation is -0.844%.

Regarding `Cc1cccc(C(=O)Nc2ccc3c(c2)C(=O)N(CC(C)C)C3=O)c1`, the activation is 80.9% (active).

For the compound `CCOc1ccc(OCC(=O)OC(C)C(=O)NC2CCCCC2C)cc1` (stereo unspecified), the activation was 11.7%.

With `CN(C(=O)COC(=O)Cn1cnc2c1c(=O)n(C)c(=O)n2C)C1(C#N)CCCCC1`, the activation is -2.27%.

In the case of `CC(C)c1nc(N2CCOCC2)c(C#N)c2c1COC(C)(C)C2`, the activation was 13.5%.

In the case of `CCCN(CC(=O)Nc1ccccc1C)C(=O)c1ccc2[nH]c3c(c2c1)CC(C)CC3` (stereo unspecified), the activation is 3.39%.

In the case of `O=S(=O)(c1cccs1)N1CCN(CCOc2ccccc2)CC1`, the activation is 10.7%.

For the compound `COc1ccc(OC)c(/C=C/C(=O)c2ccc3c(c2)OCO3)c1`, the activation is 25.2%.

As for `Cc1nonc1C1CCCN1C(=O)c1cc(COc2cccc(C(F)(F)F)c2)on1` (stereo unspecified), the activation was 2.83%.

Take `O=C(CSC(=S)N1CCOCC1)c1cc(Br)cc(Br)c1O`: the activation was -0.207%.

With `Cc1ccc2ccc3c(c2n1)NS(=O)(=O)c1ccccc1-3`, the activation was -1.69%.

In the case of `CCCCN(C(=O)c1ccc2ccccc2c1)c1c(N)n(CCCC)c(=O)[nH]c1=O`, the activation is -2.14%.

As for `NC(=O)NCCCC(=O)O`, the activation is 5.36%.

For `CC1CCN(C2=NC(=O)/C(=C/c3ccc(O)cc3)S2)CC1`, the activation is 2.66%.

For `COc1cc(OC)c(N2CC(C(=O)Nc3cc(Cl)ccc3N3CCOCC3)CC2=O)cc1Cl` (stereo unspecified), the activation is 1.31%.

Regarding `O=C(NC1CC1)c1cccc(Br)c1`, the activation is -0.868%.

Regarding `Cc1cc(C(=O)COc2ccc(Br)cc2F)c(C)n1C1CC1`, the activation was 20.7%.

For `Cc1ccc(C(=O)NCCNC(=O)c2ccccc2)cc1`, the activation was 12.5%.

As to `CCCn1c(N)c(N(CCOC)C(=O)C2CCCC2)c(=O)[nH]c1=O`, the activation was 1.46%.

`N#Cc1ccc(OCC(=O)NC(=O)NC2CCS(=O)(=O)C2)cc1` (stereo unspecified): the activation is -0.359%.

As for `Cc1cccc(C)c1NC(=O)COC(=O)c1c(C)nn(-c2ccccc2)c1C`, the activation is 0.597%.

Regarding `O=C(NCC1CCCO1)c1cc2c(s1)CCCC2` (stereo unspecified), the activation is 17.2%.

Take `CC(=O)c1ccc(OCCCC(=O)Nc2ccc(C)c(S(=O)(=O)N3CCOCC3)c2)cc1`: the activation is 5.88%.

For `CC(C)(C)c1ccc(C(=O)NCCC(=O)NCc2ccco2)cc1`, the activation is 25%.

Take `COc1ccc(-c2c(-c3cc(OC)cc(OC)c3)n(C)c3ccc(-c4ccn[nH]4)cc23)cc1`: the activation is -1.55%.

For `O=C(CSc1ncnc2sccc12)N1CCN(C(=O)c2cccs2)CC1`, the activation is 0.688%.

For the compound `COc1ccc(CSc2nc(N3CCOCC3)c3c(c2C#N)CC(C)(C)OC3)cc1`, the activation is 80.5% (active).

With `COc1ccc(Cl)cc1NC(=O)CCN1CCOCC1`, the activation is -0.647%.

Turning to `Cc1cc(C)c(CN2CCN(C(=O)Cn3ccc(NC(=O)OCc4ccccc4)nc3=O)CC2)c(C)c1`, the activation was 1.97%.

Regarding `COc1ccc(S(=O)(=O)N2CCOCC2)cc1NC(=O)CSc1cc(C)ccc1C`, the activation is 18.3%.

Regarding `CCn1c(=O)c(=O)n(CC)c2cc(N3CCCCC3)c(NC(=O)c3ccc(Cl)cc3)cc21`, the activation is -4.74%.

For `O=C1NCCn2nc3ccccc3c21`, the activation was -1.33%.

Turning to `CN(CC(=O)Nc1ccc(Cl)cc1)C(=O)c1ccc(COc2ccccc2)cc1`, the activation is 3.35%.

Turning to `COc1ccc(OC)c(/C=N/NC(=O)c2ccc[n+](CC(=O)c3ccccc3)c2)c1`, the activation is -2.79%.

For the compound `CCc1noc(C)c1C(=O)Nc1nc2ccc(OC)cc2s1`, the activation is 8.32%.

For `CC1CCCCC1NC(=O)NC(=O)COC(=O)C1=NN(c2ccccc2)C(=O)CC1` (stereo unspecified), the activation is 0.278%.

Consider `Cc1cccc(N2C(=O)c3ccc(C(=O)Nc4cccc(C(=O)O)c4)cc3C2=O)c1`, for which the activation was -0.654%.

Consider `COc1ccccc1Nc1nnc(SC(C)C(=O)NC2CC2)s1` (stereo unspecified), for which the activation was 0.405%.

As to `CC(C)(C)C(=O)OCc1nc(-c2ccc(O)c(O)c2)cs1`, the activation was 91.2% (active).

For the compound `CC(NC(=O)COC(=O)c1ccc(Cl)cc1O)c1ccc(F)cc1` (stereo unspecified), the activation was 96.5% (active).

As for `Cc1cccc(Nc2nnc(SCC(=O)c3c(N)n(C4CC4)c(=O)[nH]c3=O)s2)c1C`, the activation was -1.01%.

Turning to `Cc1nc(-c2ccc(F)cc2)c(CC(=O)N(C)CC(=O)Nc2c(C)cccc2C)s1`, the activation is -1.54%.

`O=C(NC1CC1)c1ccc(-c2ccccc2)cc1`: the activation was 83% (active).

Turning to `COc1ccccc1Nc1cc(C(=O)NCCCN(C)C2CCCCC2)c2ccccc2n1`, the activation was 5.29%.

Consider `CC(=O)c1c(C)[nH]c(C(=O)COc2ccc3c(C)cc(=O)oc3c2)c1C`, for which the activation is -2.89%.
